TsaE inh = inhibitors of E. coli YjeE (TsaE); P0AF67; AID 605; 71,000 compounds, 0.05% hits; Potency, µM; purified YjeE enzyme, qHTS inhibition assay
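Fluorescence polarization of a BODIPY Texas Red–ADP probe (2 uM) bound to purified YjeE (10 uM) was read after 15 min room-temperature incubation with compounds. Loss of polarization marks inhibitors; ADP serves as titrated control.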
BRCT PPI green = inhibitors of human BRCA1 BRCT-phosphoprotein interaction (green fluorophore); P38398; BRCA1 BRCT-phosphopeptide binding, green fluorescence polarization; Potency, µM (titrated, usually from 76.9 µM), for the others: at the highest dose activity change, negative = inhibition, hits mostly inhibitors; 75,000 compounds, 0.05% hits; AID 875;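 note: potency is the fitted concentration of half-maximal effect; plate controls were peptide without protein for full effect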
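Compounds were incubated for 12 min at room temperature with a complex of 100 nM fluorescein-tagged pBACH1 decapeptide and 250 nM His-tagged BRCT protein. Buffer was phosphate pH 7.3 with EDTA, DTT and Tween 20. Disruption of binding lowers the polarization signal.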
Pol III holo inh = inhibitors of bacterial DNA polymerase III holoenzyme; reconstituted DNA polymerase III holoenzyme replication, biochemical; Potency, µM (top dose mostly 57.1 µM), inactives show top-dose activity change, negative = inhibition; 71,000 compounds, 0.25% hits; note: potency is the fitted concentration of half-maximal effect; % is set by controls: 0 for no effect and ±100 for the full control effect
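Reconstituted *E. coli* holoenzyme (0.35 nM Pol III, 1 nM beta, 154 nM SSB, 2 nM primase) was preincubated with compound for 15 min at RT. Synthesis on 1.4 nM ssM13Gori ran 35 min, then was stopped with PicoGreen/EDTA and read as dsDNA fluorescence.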
BRCT PPI red = disrupts BRCA1 BRCT binding to phosphoprotein, red fluorophore readout; P38398; BRCT-phosphopeptide binding, red fluorescence polarization; Potency, µM (series often up to 76.9 µM), inactives show top-dose activity change, negative = inhibition, actives largely listed as inhibitors; 75,000 compounds, 0.03% hits; note: % is set by controls: 0 for no effect and ±100 for the full control effect
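Fluorescence polarization: 100 nM His-tagged BRCA1 BRCT with 100 nM TAMRA-labelled phospho-BACH1 decapeptide, phosphate buffer pH 7.3 with 150 mM NaCl, DTT, 0.01% Tween 20; 12 min RT. Binding inhibition seen as FP decrease.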
Hsp90 Hop PPI = changes Hsp90-Hop TPR2A binding signal, up or down; Potency, µM (top dose mostly 57 µM), without a hit: at the highest dose activity change, negative = inhibition; 71,000 compounds, 0.44% hits; AlphaScreen TPR2A-His6 binding biotin-Hsp90 C-terminal peptide; active = well fitted curve in either direction with a large enough effect; inconclusive = small, poorly fitted or top-dose-only effect, or another doubt; note: potency is the fitted concentration of half-maximal effect; % is set by controls: 0 for no effect and ±100 for the full control effect
GBA activity = alters purified human glucocerebrosidase activity. purified enzyme, resorufin glucoside fluorescence (screen aimed at inhibitors), 20 min. Potency, µM. 48,000 compounds, 1.1% hits. AID 360; in the data active = potency below about 15 µM; inconclusive = mostly about 16 µM to 33 µM;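 note: potency is the fitted concentration of half-maximal effect; the screen sought inhibitors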
Target sequence (P04062 whole entry, looked up): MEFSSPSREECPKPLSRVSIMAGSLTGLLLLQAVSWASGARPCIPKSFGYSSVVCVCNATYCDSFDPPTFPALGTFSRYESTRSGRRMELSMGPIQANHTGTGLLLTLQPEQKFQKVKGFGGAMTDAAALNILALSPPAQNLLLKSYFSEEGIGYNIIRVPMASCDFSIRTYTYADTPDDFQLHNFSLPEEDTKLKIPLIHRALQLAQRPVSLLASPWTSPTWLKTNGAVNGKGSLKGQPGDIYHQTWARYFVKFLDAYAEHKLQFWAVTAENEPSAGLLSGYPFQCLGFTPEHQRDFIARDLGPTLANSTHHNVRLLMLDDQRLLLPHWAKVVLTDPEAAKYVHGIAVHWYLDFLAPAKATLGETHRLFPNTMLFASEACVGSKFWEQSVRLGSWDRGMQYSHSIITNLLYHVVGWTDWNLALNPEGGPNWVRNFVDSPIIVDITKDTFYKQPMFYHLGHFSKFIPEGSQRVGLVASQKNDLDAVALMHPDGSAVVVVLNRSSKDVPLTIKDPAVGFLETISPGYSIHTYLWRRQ
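Wild-type enzyme at 0.2 nM final in 50mM citric acid/KH2PO4, 10mM sodium taurocholate, 0.01% tween-20, pH 5.9, with resorufin beta-D-glucopyranoside at 30 uM final. Compounds titrated, 20 min at RT, red fluorescence read; AC50 from titration.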
Numbers without * were called inactive; i = inactive; ? = inconclusive; nt = no result given; [ ] = another dose, or the depositor's remark. This is a sample that favours compounds with a hit; in the whole collection about 1.2% have one here. Unless noted, calls come from the whole dose curve; as a rule, active = well fitted curve in the direction sought with a large enough effect; inconclusive = small, poorly fitted or top-dose-only effect, or another doubt; inactive = no such curve, though single readings can be large; an effect the other way counts as inactive or inconclusive.

SMILES | TsaE inh | BRCT PPI green | Pol III holo inh | BRCT PPI red | Hsp90 Hop PPI | GBA activity
CCOc1ccc2noc3c2c1C(=O)c1ccccc1-3 | i | 4µM* | 244% | -1% | ? | nt
COc1ccc(C(c2nnnn2Cc2ccccc2)N2CCN(c3nc4ccccc4s3)CC2)cc1 (stereo unspecified) | i | -2% | -6% | 0% | -7% | >15
CCn1c(=N)n(CC(=O)c2ccco2)c2ccccc21 | i | -2% | -2% | 2% | -2% | 13*
CC(=O)OC1CCC2(C)C3CCC4(C)C(CC5CCCCC54C(C)=O)C3CC(=O)[C@@]2(O)C1 (stereo partly specified) | nt | -1% | nt | 0% | nt | nt
NCCNCCNCCN | i | -2% | 2% | -2% | 6.3µM* | nt
CN1CCN(c2ncc3nc(CCc4ccccc4)c(=O)n(C4CC4)c3n2)CC1 | i | 1% | -4% | 2% | -1% | nt
COc1ccc(-c2ccc(-c3noc(-c4ccco4)n3)c(OC)n2)cc1 | i | 7% | -5% | -1% | 0% | 7.7*
CCSc1nc(-c2ccc(OC)cc2)ccc1C#N | i | 0% | -4% | -6% | 25µM* | >77
Cn1c(=O)c2c(nc(/C=C\c3cccc(Cl)c3)n2C)n(C)c1=O | i | -3% | -9% | -2% | -10% | nt
Cc1ccc(S(=O)(=O)c2c(C)nn(C(C)(C)C)c2OC(=O)c2ccco2)cc1 | i | -3% | -6% | 0% | -6% | nt
Cn1c(NC(=O)c2ccccc2Br)cc(=O)n(C)c1=O | i | 2.5µM* | 3% | ? | -5% | nt
O=C(O)COCCN1CCN([C@@H](c2ccccc2)c2ccc(Cl)cc2)CC1 | i | 1%[34.4 µM] | 1%[25.6 µM] | -1%[34.4 µM] | 0%[26 µM] | nt
CCOc1ccc(Nc2cc(C)nc(N3CCOCC3)n2)cc1 | i | -9% | 5% | -1% | ? | 3.4*
CCc1nc(N2CCOCC2)c(C#N)c2c1COC(C)(C)C2 | i | 0% | 7% | -3% | -1% | >77
Brc1ccccc1-c1nc(-c2ccccc2)no1 | i | 0% | -2%[11.4 µM] | 1% | ? | nt
COCCCn1c2nc3ccccc3nc2c2c(=O)n(Cc3ccccc3Cl)cnc21 | i | -4% | -8% | -1% | -3% | >77
Cc1ccc(C(=O)[C@@H]2[C@@H]3[C@@H](C(=O)[C@@H]4OC[C@H]3O4)[C@@H]3C=Cc4ccccc4N23)cc1 | i | nt | -3% | nt | ? | nt
O=C(OC1CCCCC1)c1ccc2c(c1)C1C=CCC1C(C(=O)O)N2 (stereo unspecified) | i | ? | 20µM* | ? | ? | ?
NC1(C(=O)O)CCC1 | i | -4% | -2% | -2% | -3% | nt
CCOC(=O)c1ccc(Nc2cc(C)nc(N3CCOCC3)n2)cc1 | i | 0% | -4% | -3% | -5% | 8.5*
Cc1noc(C)c1COC(=O)c1cc(=O)[nH]c2ccccc12 | i | -1% | -4% | 1% | 0% | >77
CC(/C=C/C=C(C)/C=C/C(=O)O)=C\C=C\C=C(C)\C=C\C=C(C)\C=C\C(=O)O | i | -5% | 2.5µM* | -3% | 0% | nt
O=C(c1ccco1)N1CCC[C@@]2(CCN(c3ncccn3)C2)C1 | i | -2% | -1% | 0% | -1% | nt
CCN(c1cccc(C)c1)S(=O)(=O)c1ccc2[nH]c(=O)c(=O)[nH]c2c1 | i | 1% | -4% | -1% | -7% | 7.4*
COc1ccc2nc(N3CCCCC3)c(C#N)cc2c1 | i | -4% | -2% | 0% | 25µM* | nt
Oc1ccc(CN2CCN(Cc3ccccc3)CC2)c2cccnc12 | i | 0% | -1% | 1% | 4µM* | >77
CN1C(=O)NC(c2ccc(O)cc2)C(C(=O)c2cccs2)C1(O)C(F)(F)F (stereo unspecified) | i | 1% | 0% | 0% | -3% | 15*
Cc1cc(NC(=O)Nc2cccc(C(F)(F)F)c2)no1 | i | -2% | -11% | 0% | 1% | nt
CC(C)(C)OC(=O)N[C@@H](Cc1ccccc1)c1nnc(S(=O)(=O)Cc2cccc(F)c2)o1 | i | -3% | -1% | -1% | -4% | 15*
Cn1c(=O)c2cc(S(=O)(=O)N3CCN(c4cccc(C(F)(F)F)c4)CC3)ccc2n(C)c1=O | i | -1% | -5% | -1% | -2% | 7.3*
